# From PubChem BioAssay (EPA / NIEHS)
# Results filed as inconclusive are left out. Activity calls are given as the source filed them. Rule for the calls, unless noted: active = hit-call score of the fitted dose curve at least 0.9, where 1 is the maximum; inconclusive = response in the unintended direction; inactive = score below 0.9.
# Key:
# [1] = TOX21_p53_BLA_p2_viability: Viability Assessment in the Tox21 HCT-116 p53 Agonism Beta-lactamase Assay, Phase 2 (AID 2283591);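 note: compound exposure lasted 16 h at 37 °C; actives lower the ATP signal meaning cytotoxicity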
# Summary of the method: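 Cytotoxicity readout: CellTiter-Glo ATP luminescence, 30 min at room temperature, after the beta-lactamase read. Cells were HCT116 exposed 16 h at 37C to compounds pin-transferred at 217-fold dilution from DMSO stocks.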
# [2] = biological target: Cellular tumor antigen p53 (Homo sapiens) (UniProt P04637); assay: TOX21_p53_BLA_p2_ratio: Tox21 HCT-116 p53 Agonism Beta-lactamase Assay, Ratio, Phase 2 (AID 2283592)
# Sequence of Cellular tumor antigen p53 (Homo sapiens) (P04637 whole entry, looked up): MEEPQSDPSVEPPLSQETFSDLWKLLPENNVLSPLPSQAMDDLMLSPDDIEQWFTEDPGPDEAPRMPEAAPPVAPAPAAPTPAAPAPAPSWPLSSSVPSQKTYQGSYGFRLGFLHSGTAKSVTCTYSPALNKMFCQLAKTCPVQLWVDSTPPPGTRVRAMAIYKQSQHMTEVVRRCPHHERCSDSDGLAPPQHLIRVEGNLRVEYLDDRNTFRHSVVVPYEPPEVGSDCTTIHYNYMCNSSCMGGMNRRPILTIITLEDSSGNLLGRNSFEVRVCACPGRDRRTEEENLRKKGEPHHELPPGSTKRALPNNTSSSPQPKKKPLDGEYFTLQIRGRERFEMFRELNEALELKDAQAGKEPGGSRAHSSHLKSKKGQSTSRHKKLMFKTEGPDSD
# Summary of the method: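 Ratio endpoint: beta-lactamase cleavage of CCF4-AM, blue (460 nm) over green (530 nm). HCT116 reporter line; 16 h treatment, 37C; substrate 2 h RT.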
# [3] = biological target: Cellular tumor antigen p53 (Homo sapiens) (UniProt P04637); assay: TOX21_p53_BLA_p3_ratio: Tox21 HCT-116 p53 Agonism Beta-lactamase Assay, Ratio, Phase 3 (AID 2283596)
# Summary of the method: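 Cells were seeded at 4000/well, rested 5 h at 37C, then dosed with DMSO compound solutions (217-fold dilution) for 16 h. CCF4-AM substrate was loaded for 2 h at room temperature, and the 460/530 nm emission ratio was fitted for gain of signal versus DMSO.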
# [4] = biological target: Cellular tumor antigen p53 (Homo sapiens) (UniProt P04637); assay: TOX21_p53_BLA_p5_ratio: Tox21 HCT-116 p53 Agonism Beta-lactamase Assay, Ratio, Phase 5 (AID 2283599)
# Summary of the method: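 Beta-lactamase reporter ratio (blue 460 nm over green 530 nm, 405 nm excitation) after 2 h CCF4-AM loading, in HCT-116 cells exposed 16 h at 37 C to compounds pinned at 217-fold dilution. Increases relative to DMSO baseline scored.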
# [5] = biological target: Cellular tumor antigen p53 (Homo sapiens) (UniProt P04637); assay: TOX21_p53_BLA_p4_ratio: Tox21 HCT-116 p53 Agonism Beta-lactamase Assay, Ratio, Phase 4 (AID 2283601)
# Summary of the method: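 Signal is the blue/green (460nm/530nm) ratio of cleaved versus uncleaved CCF4-AM substrate, read after 2 h substrate loading. Cells were HCT116 carrying the p53-responsive beta-lactamase reporter, dosed 16 h at 37C, 5% CO2; CellTiter-Glo measured in parallel.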
# [6] = TOX21_p53_BLA_p5_viability: Viability Assessment in the Tox21 HCT-116 p53 Agonism Beta-lactamase Assay, Phase 5 (AID 2283600)
# Summary of the method: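 Luciferase-coupled ATP quantitation of cells treated for 16 h (37C, 5% CO2) with test chemicals delivered in DMSO via a 217-fold dilution; 4000 cells/well; reagent incubated 30 min at room temperature before luminescence reading.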
# [7] = ACEA_ER_AUC_viability: ACEA Biosciences xCELLigence Real-Time Cell Analysis on Estrogen Receptor Agonism for Viability (AID 2283782);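 note: hit means loss of impedance signal meaning reduced cell growth or viability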
# Summary of the method: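 Viability endpoint: reduced impedance area under the curve relative to DMSO, recorded by real-time electrode sensing over ~80 h of continuous exposure. Duplicate plates of T47D in hormone-depleted medium; eight concentrations, 1:4 dilutions, 100 uM maximum.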
# [8] = CCTE_Harrill_HTTr_Viability_MCF7: CCTE's 6-hour Cell Viability Assessment for the High-Throughput Transcriptomics (HTTr) Platform, in MCF-7 cells cultured in DMEM + 10% fetal bovine serum, Harrill Lab (AID 2284010; active = hit-call score of the fitted dose curve at least 0.9, where 1 is the maximum; inactive = score below 0.9)
# Summary of the method: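 Read-out is propidium iodide gain of signal by high-content imaging, reflecting membrane integrity loss. Measurements are taken 6 h after dosing, eight concentrations per chemical, with DMSO serving as baseline for bidirectional curve fitting.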
smiles,measurement,setting,value
CC(=O)N[C@@H]([C@@H](O)[C@H](O)[C@H](O)CO)[C@@H](O)CC(=O)C(=O)O,outcome,[1],inactive
same,outcome,[2],inactive
same,outcome,[3],inactive
same,outcome,[4],inactive
same,outcome,[5],inactive
CC1(C)[C@H](C(=O)O)N2C(=O)C[C@H]2S1(=O)=O,outcome,[1],inactive
same,outcome,[2],inactive
same,outcome,[3],inactive
same,outcome,[4],inactive
same,outcome,[5],inactive
CN(C)CCC(c1ccccc1)c1ccccn1 (centres undefined),outcome,[1],inactive
same,outcome,[2],inactive
same,outcome,[3],inactive
same,outcome,[4],inactive
same,outcome,[6],inactive
same,outcome,[5],inactive
CN(C)c1ccc(CCO)cc1,outcome,[1],inactive
same,outcome,[2],inactive
same,outcome,[3],inactive
same,outcome,[4],inactive
same,outcome,[5],inactive
CCCC/C=C/CCCCO,outcome,[1],inactive
same,outcome,[2],inactive
same,outcome,[3],inactive
same,outcome,[4],inactive
same,outcome,[6],inactive
same,outcome,[5],inactive
same,AC50,[7],50000 nM (active)
CC12CCC(C1)C(C)(C)C2=O (centres undefined),outcome,[1],inactive
same,outcome,[2],inactive
same,outcome,[3],inactive
same,outcome,[4],inactive
same,outcome,[5],inactive
CC/C=C\C/C=C\C/C=C\C/C=C\C/C=C\C/C=C\CCC(=O)O,outcome,[1],inactive
same,outcome,[2],inactive
same,outcome,[3],inactive
same,outcome,[4],inactive
same,outcome,[5],inactive
O=C(O)[C@H](CC(=O)N1C[C@H]2CCCC[C@H]2C1)Cc1ccccc1,outcome,[1],inactive
same,outcome,[2],inactive
same,outcome,[3],inactive
same,outcome,[4],inactive
same,outcome,[5],inactive
CCN(CC)c1cccc(O)c1,outcome,[1],inactive
same,outcome,[2],inactive
same,outcome,[3],inactive
same,outcome,[4],inactive
same,outcome,[6],inactive
same,outcome,[5],inactive
CC(C)OC(=O)Nc1ccc2nc(-c3cscn3)[nH]c2c1,outcome,[1],inactive
same,AC50,[2],1520 nM (active)
same,AC50,[3],2600 nM (active)
same,AC50,[4],2330 nM (active)
same,AC50,[5],1090 nM (active)
ON=C1CCCC1,outcome,[1],inactive
same,outcome,[2],inactive
same,outcome,[3],inactive
same,outcome,[4],inactive
same,outcome,[5],inactive
CCCCC,outcome,[1],inactive
same,outcome,[2],inactive
same,outcome,[3],inactive
same,outcome,[4],inactive
same,outcome,[6],inactive
same,outcome,[5],inactive
CCCCCCCCCCCCCCCC(=O)NCCO,outcome,[1],inactive
same,outcome,[2],inactive
same,outcome,[3],inactive
same,outcome,[4],inactive
same,outcome,[6],inactive
same,outcome,[5],inactive
CN1CCC(=C2c3ccccc3C=Cc3ccccc32)CC1,AC50,[1],39300 nM (active)
same,AC50,[2],43200 nM (active)
same,outcome,[3],inactive
same,outcome,[4],inactive
same,outcome,[5],inactive
NC(=O)N[C@@H](CCC(=O)O)C(=O)O,outcome,[1],inactive
same,outcome,[2],inactive
same,outcome,[3],inactive
same,outcome,[4],inactive
same,outcome,[5],inactive
NC[C@@H]1O[C@H](O[C@H]2[C@@H](O)[C@H](O[C@@H]3[C@@H](O)[C@H](N)C[C@H](N)[C@H]3O[C@H]3O[C@H](CO)[C@@H](O)[C@H](O)[C@H]3N)O[C@@H]2CO)[C@H](N)[C@@H](O)[C@@H]1O,outcome,[1],inactive
same,outcome,[2],inactive
same,outcome,[3],inactive
same,outcome,[4],inactive
same,outcome,[5],inactive
CC(C)c1ccccc1,outcome,[1],inactive
same,outcome,[2],inactive
same,outcome,[3],inactive
same,outcome,[4],inactive
same,outcome,[5],inactive
CC[C@@H](C(=O)[C@@H](C)[C@@H](O)[C@H](C)[C@@H]1O[C@@H]([C@@H](CC)C(=O)O)CC[C@@H]1C)[C@H]1O[C@]2(C=C[C@@H](O)[C@]3(CC[C@@](C)([C@H]4CC[C@](O)(CC)[C@H](C)O4)O3)O2)[C@H](C)C[C@@H]1C,outcome,[1],inactive
same,outcome,[2],inactive
same,outcome,[3],inactive
same,outcome,[4],inactive
same,outcome,[5],inactive
N#Cc1c(N(CC(=O)O)CC(=O)O)sc(C(=O)O)c1CC(=O)O,outcome,[1],inactive
same,outcome,[2],inactive
same,outcome,[3],inactive
same,outcome,[4],inactive
same,outcome,[5],inactive
CN(C)CCC[C@@]1(c2ccc(F)cc2)OCc2cc(C#N)ccc21,outcome,[1],inactive
same,outcome,[2],inactive
same,outcome,[3],inactive
same,outcome,[4],inactive
same,outcome,[5],inactive
CN1CCCCC1CCN1c2ccccc2Sc2ccc(S(C)=O)cc21 (centres undefined),outcome,[1],inactive
same,outcome,[2],inactive
same,outcome,[3],inactive
same,outcome,[4],inactive
same,outcome,[5],inactive
OC[C@@H](O)C(O)[C@H](O)CO,outcome,[1],inactive
same,outcome,[2],inactive
same,outcome,[3],inactive
same,outcome,[4],inactive
same,outcome,[5],inactive
c1ccc2c(c1)OCC(CN1CCCCC1)O2 (centres undefined),outcome,[1],inactive
same,outcome,[2],inactive
same,outcome,[3],inactive
same,outcome,[4],inactive
same,outcome,[5],inactive
CO/N=C(\C(=O)N[C@@H]1C(=O)N2C(C(=O)O)=CCS[C@H]12)c1csc(N)n1,outcome,[1],inactive
same,outcome,[2],inactive
same,outcome,[3],inactive
same,outcome,[4],inactive
same,outcome,[6],inactive
same,outcome,[5],inactive
C[C@]12C=CC(=O)C=C1CC[C@@H]1[C@@H]2[C@@H](O)C[C@@]2(C)[C@H]1CC[C@]2(O)C(=O)COC(=O)CCC(=O)O,outcome,[1],inactive
same,outcome,[2],inactive
same,outcome,[3],inactive
same,outcome,[4],inactive
same,outcome,[5],inactive
O=C1OCCN1N=Cc1ccc([N+](=O)[O-])o1,outcome,[1],inactive
same,outcome,[2],inactive
same,outcome,[3],inactive
same,outcome,[4],inactive
same,outcome,[6],inactive
same,outcome,[5],inactive
same,outcome,[8],inactive
FC(F)(F)C(F)(F)C(F)(F)C(F)(F)C(F)(F)F,outcome,[1],inactive
same,outcome,[2],inactive
same,outcome,[3],inactive
same,outcome,[4],inactive
same,outcome,[5],inactive
CC(C)(CO)[C@@H](O)C(=O)NCCC(=O)NCCSSCCNC(=O)CCNC(=O)[C@H](O)C(C)(C)CO,outcome,[1],inactive
same,outcome,[2],inactive
same,outcome,[3],inactive
same,outcome,[4],inactive
same,outcome,[5],inactive
CN1C(=O)CC(c2ccccc2)C1=O (centres undefined),outcome,[1],inactive
same,outcome,[2],inactive
same,outcome,[3],inactive
same,outcome,[4],inactive
same,outcome,[5],inactive
CCN(CC)CCOC(=O)c1ccc(N)cc1Cl,outcome,[1],inactive
same,outcome,[2],inactive
same,outcome,[3],inactive
same,outcome,[4],inactive
same,outcome,[5],inactive
